Experimental data taken from PubChem BioAssay (NCI).
This is part of a sample that, as a whole, favours compounds with a hit. Of some 83,000 tested, about 20% had one in any assay.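 Assay: single dose, 48 h. Readout: percent growth (0 = no net growth; negative = cell death). Active: <10.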 The source made the active and inactive calls.

How the values were obtained:
Experiment in all cases: NCI-60 one-dose screen, 48 h (100 = growth as untreated, 0 = no growth, -100 = all killed)
Details in all cases: 10 µM unless noted
[1] = system: NCI-H23 lung
[2] = system: NCI-H226 lung
[3] = system: NCI-H322M lung
[4] = system: HOP-62 NSCLC
[5] = system: NCI-H460 lung
[6] = system: NCI-H522 lung
[7] = system: A549/ATCC NSCLC
[8] = system: 786-0 renal
[9] = system: COLO 205 colon
[10] = system: DU-145 prostate
[11] = system: K-562 leukemia
[12] = system: MALME-3M melanoma
[13] = system: MDA-MB-231 breast
[14] = system: RXF 393 renal
[15] = system: SF-268 CNS
[16] = system: SF-295 CNS
[17] = system: SF-539 CNS
[18] = system: UACC-257 melanoma
[19] = system: M14 melanoma

Measured: growth

C/C(=N\NC(=O)c1ccncc1)c1ccc(N)cc1
inactive: [1] 101% | [2] 102% | [3] 91.5% | [4] 95.8% | [5] 99.3% | [6] 75.4% | [7] 90.6% | [8] 99% | [9] 117% | [10] 107% | [11] 83.6% | [12] 98.5% | [13] 98.4% | [14] 106% | [15] 99.2% | [16] 99.4% | [17] 98.5% | [18] 93% | [19] 102%

Cc1cccc2nc3c(n12)C(=O)C(=O)c1ccccc1-3
inactive: [1] 39.6% | [2] 80% | [3] 90% | [4] 26% | [5] 37.3% | [6] 43.8% | [7] 61.2% | [8] 106% | [9] 98.3% | [10] 76.9% | [11] 28.9% | [12] 64.4% | [13] 63.9% | [14] 103% | [15] 80.8% | [16] 82.7% | [17] 69.3% | [18] 49.5% | [19] 67.1%

Nc1ccccc1NC(=O)c1ccc(CSc2nc(N3CCOCC3)c3cccn3n2)cc1
inactive: [1] 22.5% | [3] 22% | [4] 15.5% | [5] 15.3% | [7] 11.8% | [8] 17.3% | [12] 30.9% | [13] 18.8% | [17] 15.2%
active: [2] 6.52% | [6] -50.3% | [9] -29% | [10] 9.93% | [11] 5.46% | [14] -6.46% | [15] 4.84% | [16] 2.8% | [18] -3.3% | [19] 5.11%

COc1cc(/C=C/CO)cc(OC)c1O[C@@H]1O[C@H](CO)[C@@H](O)[C@H](O)[C@H]1O
inactive: [1] 102% | [2] 86.2% | [3] 107% | [4] 94.2% | [5] 103% | [6] 94.8% | [7] 91.7% | [8] 96.7% | [9] 107% | [10] 110% | [11] 96.6% | [12] 102% | [13] 90.2% | [14] 100% | [15] 102% | [16] 98.7% | [17] 105% | [18] 96.3% | [19] 104%
